A selection: hits, their analogues and other compounds. The true share with any hit is near 13%.
USP8 inh = human USP8 deubiquitinase inhibition | P40818 | purified USP8, Ub-rhodamine cleavage fluorescence, 30 min | 47,000 tested, 4.2% active | AID 1645853 | inhibition, % at 20 µM
USP28 block = blocks human USP28 ubiquitin-rhodamine cleavage; purified USP28, Ub-rhodamine cleavage fluorescence, 30 min; inhibition, % at 25 µM; Q96RU2; AID 1645857; 47,000 tested, 3% active
USP30 block = human USP30 deubiquitinase inhibition | Q70CQ3 | purified USP30, Ub-rhodamine cleavage fluorescence | inhibition, % at 25 µM | 47,000 tested, 5.3% active
USP7 inh = human USP7 deubiquitinase inhibition; Q93009; purified USP7, Ub-rhodamine cleavage fluorescence; inhibition, % at 20 µM; 47,000 tested, 0.3% active; AID 1645854
USP10 block = blocks human USP10 ubiquitin-rhodamine cleavage. Q14694. purified USP10, Ub-rhodamine fluorescence, 60 min. inhibition, % at 20 µM. 47,000 tested, 1.1% active
USP17 inh = inhibitors of human USP17 deubiquitinase; A8MUK1; purified USP17, Ub-rhodamine cleavage fluorescence, 3 h; inhibition, % at 50 µM; 47,000 tested, 6.5% active; AID 1645855
Starred values were filed as active, the others as inactive; i = inactive. Cut-off read from the data, not from the text of the source: active = inhibition above about 30%; inactive = the rest.

SMILES	USP8 inh	USP28 block	USP30 block	USP7 inh	USP10 block	USP17 inh
O=C(O)c1c(CNCc2cccnc2)c2ccccc2n1Cc1ccc(F)cc1Cl	-20	-2	-7	-82	-2	9
O=C1COc2ccc(C(=O)COC(=O)c3ccccc3O)cc2N1	-3	-10	-34	1	-1	36*
Cc1cccc(-n2c(=O)[nH]c3c(C(N)=O)nc(C4CCCCC4)nc32)c1	23	24	49*	5	7	28
C=CC[C@H]1OC(=O)CCNC(=O)[C@H](C)N(C)C(=O)[C@H](C(C)CC)N(C)C(=O)[C@H]([C@@H](C)CC)NC(=O)[C@@H]2[C@@H](C)CCN2C1=O (some centres undefined)	-337	-219	i	-76	-13	-214
COc1ccccc1[C@]12C[C@H]1CN(C(=O)Nc1ccncc1)c1cccnc1C2=O	-10	7	34*	1	0	15
CCOc1ccccc1NC(=O)C1CC(=O)Nc2nc3ccccc3n21 (centres undefined)	39*	4	26	7	21	24
O=C(COc1ccc(Cl)cc1Cl)Nc1ccc2[nH]c(=O)[nH]c2c1	51*	47*	66*	21	31*	35*
CC12CN3CC(c4ccccc4)(CN(C1)C3c1ccc(O)cc1)C2=O (centres undefined)	-1	-12	-11	-3	0	-5
CCOCCCn1c(=O)[nH]c(=O)c2c(N)c(C(=O)c3ccc(OC)c(OC)c3)sc21	-7	-12	-19	0	-2	-12
Cc1nnc(-c2cccc(NC(=O)C3CCN(Cc4ccc5c(c4)CCO5)CC3)c2)s1	-17	6	-5	0	-3	2
O=C(COc1cccc(N2CCCC2=O)c1)Nc1ccc2c(c1)OCCO2	-1	36*	-14	0	0	-3
O=C(C1CC1)N1CCCCCC1C1CCN(c2ncccn2)CC1 (centres undefined)	-2	-14	5	15	1	-11
Oc1ccc2c3c1[C@@H](O)C1OC1[C@]31Oc3cccc4c3[C@](C=C[C@@H]4O)(O2)O1 (some centres undefined)	3	4	-54	-5	-11	46*
COc1ccc2[nH]c(=O)c(CN(C)C(=O)c3ccc([N+](=O)[O-])cc3)cc2c1	26	3	-3	5	5	46*
CCOc1ccc2[nH]c(=O)c(-c3nc4ccc(C)cn4c3NCc3ccccc3)cc2c1	14	32*	26	15	31*	49*
Cc1ccccc1OCc1nc2c3c(C)c(C)oc3ncn2n1	19	9	-34	0	-7	3
Cc1cc(OCC(=O)Nc2cccc(C#N)c2)nc(N2CCCCC2)n1	-17	-1	-30	-40	0	-14
O=c1ccc(S(=O)(=O)N2CCCCC2)cn1Cc1ccc(F)cc1	-5	0	1	-7	1	-1
CCN1CCCC1CN(Cc1cc2cc(C)ccc2[nH]c1=O)C(=O)Nc1cccc(Cl)c1 (centres undefined)	4	-3	12	0	-1	3
CCc1ccccc1NC(=O)N1CCC2(CC1)Nc1ccccc1-n1cccc12	17	11	3	-4	4	45*
COC(=O)Cc1nc(NC(=O)c2ccc(OC)cc2)sc1C	0	9	-2	-12	3	-7
Cc1c(Cl)cccc1NC(=O)Cn1ccc2ccccc2c1=O	8	-7	-37	4	-1	71*
Cc1c(Cl)cccc1NC(=O)Cn1cc(C(=O)C2CC2)c2ccccc21	86*	-5	1	36*	49*	0
COc1cccc(CNC(=O)CCC(=O)Nc2ccc3nc(N4CCCCC4)cc(C)c3c2)c1	-16	0	-30	-12	-2	0
CCC(=O)C1(C)OC1C(C)CC(C)C1OC(=O)CC2(O)CC=C(C)C(O2)/C(C)=C/CCCC(O[C@H]2C[C@@H](OC(N)=O)[C@H](O)[C@@H](C)O2)/C=C/C(C)C(O)C1C (some centres undefined)	8	5	-4	16	0	14
SMILES	USP8 inh	USP28 block	USP30 block	USP7 inh	USP10 block	USP17 inh
COc1ccc(S(=O)(=O)N2CCN(C(=O)c3cc(C)nc4ccccc34)CC2)cc1	-41	-214	-106	-7	-9	-26
Cc1ccc(NC(=O)c2c(C)sc3c(=O)n(C(C)C)cnc23)c(C)c1	1	0	-51	8	-5	-9
CCCCN1CC(C(=O)Nc2ccc(C(=O)Nc3cccc(Cl)c3)cc2)CC1=O (centres undefined)	10	6	2	5	2	11
c1ccc2c(c1)N=C(c1ccc3c(c1)OCO3)CCN2	78*	13	-60	-9	-7	41*
COc1cc(C(=O)Nc2ccc3c(c2)OCCO3)ccc1OCC(=O)Nc1ccc(F)cc1	-6	14	-10	4	0	36*
COc1c(C(CC(C)C)OC(C)=O)ccc(Oc2c(O)cc(C)cc2C=O)c1C(=O)O (centres undefined)	-5	23	-21	6	17	35*
CCOc1ncccc1C(=O)Nc1ccnn1Cc1ccc(C)s1	2	11	26	-11	5	10
O=C(NCC1CCCO1)c1cnn2c3c(cnc12)CCCCCC3 (centres undefined)	6	-7	2	1	5	7
COc1ccc(CN2C(=O)C3C(C(=O)Nc4ccc(F)cc4)C4(C)C=CC3(O4)C2C(=O)NC2CCCCC2)cc1 (centres undefined)	-10	7	6	-15	-2	-7
O=C(c1ccc(O)cc1)N1CC[C@@H]2CN(C(=O)c3ccccc3)[C@@H]2C1	3	-4	-4	0	-1	-3
Cc1ccccc1NC(=O)Cn1c(=O)n(CC(C)C)c(=O)c2nscc21	38*	-36	-179	-71	-3	-8
CC(C(=O)NCc1ccc2c(c1)OCO2)N1CCN(c2ccc(O)cc2)CC1 (centres undefined)	60*	30	23	14	8	73*
Cc1cccc(-n2nnc3c(=O)n(CC(=O)Nc4ccc5c(c4)OCO5)cnc32)c1	31*	0	17	10	8	7
COc1cccc(N2CCN(C(=O)C3CCN(c4nc(NC(C)=O)ns4)CC3)CC2)c1	-47	-4	-3	0	-4	69*
CSc1nnc(COc2cccc3ccc(C)nc23)n1C	22	15	15	1	3	8
COc1cccc(OCC(=O)Nc2ccc3c(c2)CCC(=O)N3Cc2ccccc2)c1	8	35*	11	7	8	20
Cc1cccc(S(=O)(=O)Nc2ccc(N3CCN(C)CC3)c(C(=O)O)c2)c1	89*	13	13	-11	4	27
O=C(Nc1ccc2c(c1)OCCCO2)c1cc(S(=O)(=O)N2CCCCC2)ccc1N1CCCC1	9	30	78*	5	15	68*
Cc1cccc(/C=C/c2nc3ccc([N+](=O)[O-])cc3s2)c1	87*	-10	-59	8	4	43*
c1ccc(Cn2ncc3c(SCc4nc5ccccc5[nH]4)ncnc32)cc1	-310	12	47*	1	7	-11
Cc1ccc(CN2C[C@H]3N(c4ncccn4)CCC[C@@]3(C(=O)N(C)C)C2)cc1	-5	-17	-26	0	-2	-10
Cc1ccc(-c2nn(C(C)(C)C)c3ncnc(NS(=O)(=O)c4ccc(Cl)cc4)c23)cc1	18	4	21	17	42*	7
